Drawing on PubChem BioAssay, this text covers growth inhibition, inhibition and outcome for 21 molecules.

Assay [1] can be described thus: antimalarial activity against Dd2 strain (AID 2302;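 active means growth inhibition above 50% at the single 2 µM test dose, taken to imply half-maximal potency below 2 µM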;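 further: 0% = DMSO untreated growth and 100% = chloroquine plus artemisinin killed control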). The conditions noted are these: P. falciparum Dd2 in RBCs, LDH growth readout, 72 h; at 2 µM; hits give high values.
Assay [2] in a line: HepG2 cytotoxicity, primary screen, cytotoxicity control for P. falciparum antimalarial project, cell-based, ATP luminescence (AID 2303;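 active means inhibition above 50%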;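 further: 0% = DMSO wells and 100% = digitonin-killed cells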). The conditions noted are these: HepG2 viability, 24-48 h, at 10 µM, hits give high values.
Assay [3] concerns the target L-lactate dehydrogenase (Plasmodium falciparum (isolate CDC / Honduras)) (UniProt Q27743). The assay is described as follows: PfLDH activity inhibition – cell lysate, 3D7 strain, counter-screen for P. falciparum growth inhibition project (AID 2304).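 Further: 0% = vehicle and 100% = reference inhibitor.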 The conditions noted are these: P. falciparum 3D7 crude extract, LDH APAD/NBT absorbance; at 2 µM; hits give high values. On the technique in general: The purpose of a counterscreen is to sort out artefacts and off-target activity.

The nature of assay [4]: inhibition of 3D7 malaria parasite growth – strain 3D7 (AID 2306).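 Further: 0% = DMSO wells and 100% = chloroquine plus artemisinin control wells.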 The conditions noted are these: P. falciparum 3D7 erythrocytic growth, LDH absorbance, 72 h; at 2 µM; hits give high values.
For assay [5], the target named is Calcium-dependent protein kinase 1 (Plasmodium falciparum (isolate 3D7)) (UniProt P62344). The assay is described as follows: PfCDPK1 kinase inhibitors, biochemical, TCAMS library (AID 1159585; cut-off not given, nearly all actives have IC50 up to about 0.98 µM;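 further: inhibitors leave more ATP so luminescence rises with inhibition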). The conditions noted are these: recombinant PfCDPK1, Kinase-Glo ATP depletion luminescence. For orientation: Kinase-Glo reads ATP consumption through a luciferase reaction.
Calcium-dependent protein kinase 1 (Plasmodium falciparum (isolate 3D7)), sequence (P62344 whole entry, looked up): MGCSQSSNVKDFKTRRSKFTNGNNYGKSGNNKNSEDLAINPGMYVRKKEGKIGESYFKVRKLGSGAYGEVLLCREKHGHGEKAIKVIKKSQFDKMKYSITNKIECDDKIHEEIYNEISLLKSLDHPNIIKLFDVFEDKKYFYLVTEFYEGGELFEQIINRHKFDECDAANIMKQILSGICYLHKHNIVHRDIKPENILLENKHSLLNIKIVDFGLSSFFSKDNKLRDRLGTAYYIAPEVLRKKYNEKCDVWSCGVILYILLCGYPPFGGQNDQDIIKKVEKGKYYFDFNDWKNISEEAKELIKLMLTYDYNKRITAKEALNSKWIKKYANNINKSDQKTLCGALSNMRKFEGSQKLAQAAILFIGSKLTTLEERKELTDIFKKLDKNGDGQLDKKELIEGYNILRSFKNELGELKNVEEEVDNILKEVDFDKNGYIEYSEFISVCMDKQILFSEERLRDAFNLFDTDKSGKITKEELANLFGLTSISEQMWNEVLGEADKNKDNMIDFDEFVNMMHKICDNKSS

The target in assay [6] is Plasmodium falciparum protein kinase 6 (PK6, PF3D7_1337100) (UniProt Q8IDW1). The experiment in a line: PfPK6 kinase inhibitors, biochemical, TCAMS library (AID 1159586). The conditions noted are these: recombinant PfPK6, Kinase-Glo ATP depletion luminescence.
Plasmodium falciparum protein kinase 6 (PK6, PF3D7_1337100), sequence (Q8IDW1 1-305): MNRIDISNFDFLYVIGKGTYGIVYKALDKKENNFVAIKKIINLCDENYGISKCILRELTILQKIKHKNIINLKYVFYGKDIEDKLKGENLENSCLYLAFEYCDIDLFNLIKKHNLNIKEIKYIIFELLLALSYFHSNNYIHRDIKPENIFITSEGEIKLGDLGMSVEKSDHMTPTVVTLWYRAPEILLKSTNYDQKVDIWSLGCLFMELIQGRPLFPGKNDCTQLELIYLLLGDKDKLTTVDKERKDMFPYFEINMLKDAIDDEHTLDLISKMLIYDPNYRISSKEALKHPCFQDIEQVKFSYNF
For assay [7], the target named is Protein kinase 7 (PK7), Plasmodium falciparum 3D7 (PF3D7_0213400) (UniProt Q7YTF7). The experiment in a line: inhibition of Plasmodium PK7 catalytic activity – biochemical, TCAMS antimalarial set, Kinase-Glo luminescence (AID 1159587). The conditions noted are these: recombinant PfPK7, Kinase-Glo ATP depletion luminescence.
Protein kinase 7 (PK7), Plasmodium falciparum 3D7 (PF3D7_0213400), sequence (Q7YTF7 1-343): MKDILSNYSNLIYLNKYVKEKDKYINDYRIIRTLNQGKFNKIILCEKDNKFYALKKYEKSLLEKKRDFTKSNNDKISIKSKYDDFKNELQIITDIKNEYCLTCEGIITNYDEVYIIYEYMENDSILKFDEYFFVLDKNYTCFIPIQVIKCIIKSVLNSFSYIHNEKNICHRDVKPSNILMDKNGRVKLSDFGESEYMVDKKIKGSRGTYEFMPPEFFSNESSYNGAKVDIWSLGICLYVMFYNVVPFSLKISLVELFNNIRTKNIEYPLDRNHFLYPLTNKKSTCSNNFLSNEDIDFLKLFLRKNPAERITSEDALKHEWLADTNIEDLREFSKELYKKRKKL
Assay [8] deals with Calcium-dependent protein kinase 4 (Plasmodium falciparum (isolate 3D7)) (UniProt Q8IBS5). The assay is described as follows: PfCDPK4 kinase inhibitors, biochemical, TCAMS library (AID 1159588; cut-off not given, nearly all actives have IC50 up to about 0.91 µM). The conditions noted are these: recombinant PfCDPK4, Kinase-Glo ATP depletion luminescence.
Calcium-dependent protein kinase 4 (Plasmodium falciparum (isolate 3D7)), sequence (Q8IBS5 whole entry, looked up): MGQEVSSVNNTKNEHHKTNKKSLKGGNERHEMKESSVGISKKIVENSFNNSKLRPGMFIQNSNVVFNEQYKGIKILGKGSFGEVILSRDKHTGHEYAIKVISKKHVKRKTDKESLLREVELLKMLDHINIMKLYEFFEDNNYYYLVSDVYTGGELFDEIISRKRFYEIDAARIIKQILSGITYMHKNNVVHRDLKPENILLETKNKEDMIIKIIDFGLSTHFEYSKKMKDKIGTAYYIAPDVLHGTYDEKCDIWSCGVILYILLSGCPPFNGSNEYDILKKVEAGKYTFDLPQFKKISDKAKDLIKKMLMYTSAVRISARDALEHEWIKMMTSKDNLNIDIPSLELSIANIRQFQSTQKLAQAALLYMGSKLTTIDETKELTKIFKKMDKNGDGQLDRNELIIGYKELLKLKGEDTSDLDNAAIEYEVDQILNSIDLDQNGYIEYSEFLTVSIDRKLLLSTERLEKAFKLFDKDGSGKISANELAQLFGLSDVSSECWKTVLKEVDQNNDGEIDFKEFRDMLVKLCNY

Usually inhibition stands for the relative decrease from the control value, in per cent.

Unmarked numbers belong to inactive results. For part of these data: Entries with a potency or affinity are not part of this list. Calls of active or inactive are those of the source. Unless noted, how the calls were made is not given here.

L-lactate dehydrogenase (Plasmodium falciparum (isolate CDC / Honduras)), sequence (Q27743 whole entry, looked up): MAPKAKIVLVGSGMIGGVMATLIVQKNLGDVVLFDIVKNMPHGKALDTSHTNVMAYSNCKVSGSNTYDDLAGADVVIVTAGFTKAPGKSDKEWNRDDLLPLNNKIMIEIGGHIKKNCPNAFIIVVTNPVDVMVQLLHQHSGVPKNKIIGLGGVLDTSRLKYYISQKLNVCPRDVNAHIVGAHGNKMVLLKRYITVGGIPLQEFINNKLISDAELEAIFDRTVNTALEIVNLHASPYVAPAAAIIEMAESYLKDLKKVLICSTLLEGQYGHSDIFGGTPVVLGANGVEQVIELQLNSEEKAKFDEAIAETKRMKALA

With `CN(C)CCNC(=O)[C@H](CC1CCCCC1)NC(=O)c1ccc(O)c(-c2ccc(Cl)c(Cl)c2)c1`, the growth inhibition in assay [1] was 97% (active); in assay [4], 98% (active). Further, the inhibition in assay [2] was 0%; in assay [3] it was -4%. The result in assay [5], in assay [6], in assay [7] and in assay [8] was inactive.

In the case of `CN(C)CCOc1cc(NC(=O)Nc2ccc(-c3ccncc3)c3ccccc23)ccc1I`, the growth inhibition was 46% in assay [1] and 97% (active) in assay [4]. The inhibition in assay [2] was 35%; in assay [3], -3%. Also, the result in assay [5], in assay [6], in assay [7] and in assay [8] was inactive.

Regarding `O=S(=O)(Nc1cc2c(cc1OCc1ccccc1)CCN(C1CCC1)CC2)c1ccc(-c2ccc(Cl)cc2)cc1`, the values for the growth inhibition in assay [1] and in assay [4] were 12% and 92% (active), respectively. The inhibition in assay [2] was 18%; in assay [3], 0%. Further, the outcome in assay [5], in assay [6], in assay [7] and in assay [8] was inactive.

As for `O=C(Nc1ccc(Cl)cc1)Nc1ccc(-c2ccc(-c3nc4ccccc4[nH]3)cc2)cc1`, the growth inhibition in assay [1] is 99% (active); in assay [4] it was 101% (active). The inhibition in assay [2] was 47%; in assay [3] it was 0%. Also, the result in assay [5], in assay [6], in assay [7] and in assay [8] was inactive.

On to `FC(F)(F)c1cccc(Nc2nc3nonc3nc2NC2C3CC4CC(C3)CC2C4)c1` (stereo not drawn), for which the figures for the growth inhibition in assay [1] and in assay [4] were 100% (active) and 103% (active), respectively. Moreover, the results for the inhibition in assay [2] and in assay [3] were 72% (active) and -2%, respectively. The outcome in assay [5], in assay [6], in assay [7] and in assay [8] was inactive.

Consider `Cc1ccc(/C=C/C(=O)NC2CCC(N3CCC(c4ccccc4C)CC3)CC2)cc1C` (stereo not drawn), for which the results for the growth inhibition in assay [1] and in assay [4] were 43% and 100% (active), respectively. Also, the inhibition is 12% in assay [2] and -3% in assay [3]. For the same molecule, the result in assay [5], in assay [6], in assay [7] and in assay [8] was inactive.

In the case of `CC1(C)N=C(N)N=C(N)N1OCCSCCON1C(N)=NC(N)=NC1(C)C`, the growth inhibition in assay [1] is 81% (active); in assay [4], 95% (active). For the same molecule, the inhibition in assay [2] is 34%; in assay [3], -4%. Further, the outcome in assay [5], in assay [6], in assay [7] and in assay [8] was inactive.

With `Cc1cccc2[nH]c(-c3cccc(-c4cccc(NC(=O)c5ccoc5)c4)c3)nc12`, the growth inhibition in assay [1] was 71% (active); in assay [4], 99% (active). Also, the inhibition in assay [2] was 19%; in assay [3] it was -4%. For the same molecule, the outcome in assay [5], in assay [6], in assay [7] and in assay [8] was inactive.

As for `O=C(NCCN1CCC(NC(=O)c2ccc(-c3ccccn3)s2)CC1)c1ccc(Cl)c(Cl)c1`, the values for the growth inhibition in assay [1] and in assay [4] were 48% and 97% (active), respectively. The inhibition in assay [2] was 24%; in assay [3], -5%. Moreover, the result in assay [5], in assay [6], in assay [7] and in assay [8] was inactive.

Regarding `Cn1nccc1C(=O)NCCNCc1cccc(-c2cccc(-c3nc4ccc(C(F)(F)F)cc4[nH]3)c2)c1`, the figures for the growth inhibition in assay [1] and in assay [4] were 99% (active) and 102% (active), respectively. The inhibition is 39% in assay [2] and -7% in assay [3]. In addition, the result in assay [5], in assay [6], in assay [7] and in assay [8] was inactive.

As for `CCCOc1c(CCNCCCCNCCc2ccc3ccccc3c2OCCC)ccc2ccccc12`, the values for the growth inhibition in assay [1] and in assay [4] were 78% (active) and 100% (active), respectively. Further, the results for the inhibition in assay [2] and in assay [3] were 100% (active) and 7%, respectively. The outcome in assay [5], in assay [6], in assay [7] and in assay [8] was inactive.

For `Nc1ncc(Cc2ccc3c(ccc4ccccc43)c2)c(N)n1`, the growth inhibition was 3% in assay [1] and 97% (active) in assay [4]. For the same molecule, the results for the inhibition in assay [2] and in assay [3] were 9% and -5%, respectively. Further, the outcome in assay [5], in assay [6], in assay [7] and in assay [8] was inactive.

`Cc1cc(NC(=O)c2sc3ccccc3c2O)no1`: the figures for the growth inhibition in assay [1] and in assay [4] were 25% and 96% (active), respectively. Moreover, the inhibition in assay [2] was 6%; in assay [3] it was 1%. Also, the result in assay [5], in assay [6], in assay [7] and in assay [8] was inactive.

Turning to `CCN(CC)CCNc1ccnc2c3ccccc3n(C)c12`, the growth inhibition in assay [1] is 99% (active); in assay [4], 101% (active). Also, the inhibition in assay [2] is 14%; in assay [3] it was -4%. The result in assay [5], in assay [6], in assay [7] and in assay [8] was inactive.

Take `O=C(Nc1cccc(F)c1)NC1CCN(c2ccnc3cc(Cl)ccc23)CC1`: the results for the growth inhibition in assay [1] and in assay [4] were 37% and 96% (active), respectively. Moreover, the inhibition in assay [2] is 11%; in assay [3], -4%. In addition, the outcome in assay [5], in assay [6], in assay [7] and in assay [8] was inactive.

Consider `CCCn1c(Sc2ccc(C#N)c([N+](=O)[O-])c2)nnc1-c1ccc(OC)cc1`, for which the growth inhibition was 95% (active) in assay [1] and 94% (active) in assay [4]. Also, the inhibition is -6% in assay [2] and -2% in assay [3]. Moreover, the result in assay [5], in assay [6], in assay [7] and in assay [8] was inactive.

Take `FC(F)(F)c1ccc(-c2ccc(CNC3CCN(CCN4CCOCC4)CC3)cc2)cc1`: the figures for the growth inhibition in assay [1] and in assay [4] were 74% (active) and 103% (active), respectively. Besides, the inhibition is 44% in assay [2] and 0% in assay [3]. Also, the result in assay [5], in assay [6], in assay [7] and in assay [8] was inactive.

Turning to `COc1ccc2nccc([C@@H](O)CN3CCC(NC(=O)/C=C/c4ccnc5ccccc45)CC3)c2c1`, the growth inhibition was 12% in assay [1] and 91% (active) in assay [4]. In addition, the inhibition in assay [2] is 19%; in assay [3] it was -1%. For the same molecule, the result in assay [5], in assay [6], in assay [7] and in assay [8] was inactive.

`Cc1cccc(-c2nn(-c3ccccc3)c3[nH]c(=O)c(CN4CCSCC4)cc23)c1`: the growth inhibition in assay [1] and in assay [4] was 98% (active) each time. The inhibition in assay [2] is -3%; in assay [3], 0%. Further, the result in assay [5], in assay [6], in assay [7] and in assay [8] was inactive.

As for `Cc1cc(NN=Cc2ccccc2[N+](=O)[O-])c2cc(F)ccc2n1`, the growth inhibition was 100% (active) in assay [1] and 102% (active) in assay [4]. The inhibition is 18% in assay [2] and -3% in assay [3]. For the same molecule, the result in assay [5], in assay [6], in assay [7] and in assay [8] was inactive.

Regarding `CS(=O)(=O)c1ccc(OCCCN(Cc2ccccc2C(F)(F)F)c2ccc(C#N)c(C(F)(F)F)c2)cc1`, the growth inhibition in assay [1] is 76% (active); in assay [4], 94% (active). The inhibition is 4% in assay [2] and -5% in assay [3]. Further, the outcome in assay [5], in assay [6], in assay [7] and in assay [8] was inactive.
